Results: PubChem BioAssay AID1159580 (chemical genetic matrix, 2015)
Screen size: about 5,500 compounds; about 2,000 (36%) were called active. Roughly 18% stayed inconclusive and do not appear here. No stated cut-off is given here; in the data, active means normalized growth mostly below about 0.91 (no sharp cut-off); inconclusive means no clear call, values can overlap the other calls; inactive means mostly above about 0.92. The list shows a part of the results.

Assay: chemical genetic growth profiling, strain panel (AID 1159580);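 further: tested at 20 µM; growth read once vehicle control cultures reached saturation at 30 °C; 1 = growth at the plate median or of vehicle wells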
Conditions: growth OD

Measured: normalized growth

CN(C)C(=O)Nc1ccc(Cl)c(Cl)c1
inactive: S. cerevisiae deletion strains, locus YJR075W, strain HOC1, stronger effect = lower value 0.958 | S. cerevisiae deletion strains, locus YKL009W, strain mrt4, stronger effect = lower value 0.97 | S. cerevisiae deletion strains, locus YKL068W, stronger effect = lower value 1 | S. cerevisiae deletion strains, locus YKL085W, strain MDH1 (second series), stronger effect = lower value 1 | S. cerevisiae deletion strains, locus YKL085W, strain MDH1, stronger effect = lower value 1 | S. cerevisiae deletion strains, locus YKL160W, strain elf1, stronger effect = lower value 0.955 | S. cerevisiae deletion strains, locus YKL190W, strain CNB1, stronger effect = lower value 0.996 | S. cerevisiae deletion strains, locus YKR001C, strain vps1, stronger effect = lower value 0.984 | S. cerevisiae deletion strains, locus YKR026C, strain gcn3, stronger effect = lower value 0.993 | S. cerevisiae deletion strains, locus YKR091W, strain srl3, stronger effect = lower value 0.982 | S. cerevisiae deletion strains, locus YLL001W, strain dnm1, stronger effect = lower value 0.901 | S. cerevisiae deletion strains, locus YLL026W, stronger effect = lower value 0.991 | S. cerevisiae deletion strains, locus YLL041C, strain sdh2, stronger effect = lower value 0.994 | S. cerevisiae deletion strains, locus YLR027C, strain aat2, stronger effect = lower value 0.969 | S. cerevisiae deletion strains, locus YLR039C, strain RIC1, stronger effect = lower value 1.04 | S. cerevisiae deletion strains, locus YLR058C, strain SHM2, stronger effect = lower value 0.991 | S. cerevisiae deletion strains, locus YLR102C, strain apc9, stronger effect = lower value 1 | S. cerevisiae deletion strains, locus YLR113W, strain HOG1, stronger effect = lower value 0.909 | S. cerevisiae deletion strains, locus YLR221C, strain rsa3, stronger effect = lower value 0.963 | S. cerevisiae deletion strains, locus YLR258W, strain gsy2, stronger effect = lower value 0.984 | S. cerevisiae deletion strains, locus YLR262C, strain YPT6 (second series), stronger effect = lower value 0.996 | S. cerevisiae deletion strains, locus YLR262C, strain YPT6, stronger effect = lower value 1.01 | S. cerevisiae deletion strains, locus YLR268W, strain sec22, stronger effect = lower value 0.988 | S. cerevisiae deletion strains, locus YLR320W, strain mms22, stronger effect = lower value 0.98 | S. cerevisiae deletion strains, locus YLR330W, strain CHS5, stronger effect = lower value 0.994 | S. cerevisiae deletion strains, locus YLR342W, strain FKS1 (second series), stronger effect = lower value 0.983 | S. cerevisiae deletion strains, locus YLR342W, strain FKS1, stronger effect = lower value 0.985 | S. cerevisiae deletion strains, locus YLR357W, strain rsc2, stronger effect = lower value 0.969 | S. cerevisiae deletion strains, locus YLR370C, strain arc18, stronger effect = lower value 0.965 | S. cerevisiae deletion strains, locus YLR371W, strain rom2, stronger effect = lower value 1 | S. cerevisiae deletion strains, locus YLR384C, strain iki3, stronger effect = lower value 1.01 | S. cerevisiae deletion strains, locus YLR418C, strain cdc73, stronger effect = lower value 0.85 | S. cerevisiae deletion strains, locus YML016C, strain PPZ1, stronger effect = lower value 0.993 | S. cerevisiae deletion strains, locus YML032C, strain rad52, stronger effect = lower value 0.994 | S. cerevisiae deletion strains, locus YML120C, strain ndi1, stronger effect = lower value 0.985 | S. cerevisiae deletion strains, locus YML124C, strain tub3, stronger effect = lower value 1 | S. cerevisiae deletion strains, locus YMR058W, strain fet3, stronger effect = lower value 0.992 | S. cerevisiae deletion strains, locus YMR078C, strain ctf18, stronger effect = lower value 0.999 | S. cerevisiae deletion strains, locus YMR125W, strain sto1, stronger effect = lower value 1.04 | S. cerevisiae deletion strains, locus YMR129W, stronger effect = lower value 0.991 | S. cerevisiae deletion strains, locus YMR205C, strain PFK2, stronger effect = lower value 0.917 | S. cerevisiae deletion strains, locus YMR223W, strain ubp8, stronger effect = lower value 0.987 | S. cerevisiae deletion strains, locus YMR231W, strain pep5, stronger effect = lower value 1 | S. cerevisiae deletion strains, locus YMR263W, strain SAP30, stronger effect = lower value 0.956 | S. cerevisiae deletion strains, locus YMR307W, strain GAS1, stronger effect = lower value 0.812 | S. cerevisiae deletion strains, locus YNL067W, strain RPL9B, stronger effect = lower value 0.986 | S. cerevisiae deletion strains, locus YNL071W, strain lat1, stronger effect = lower value 0.982 | S. cerevisiae deletion strains, locus YNL128W, strain TEP1, stronger effect = lower value 0.993 | S. cerevisiae deletion strains, locus YNL153C, strain GIM3, stronger effect = lower value 0.996 | S. cerevisiae deletion strains, locus YNL183C, strain NPR1, stronger effect = lower value 0.939 | S. cerevisiae deletion strains, locus YNL209W, strain ssb2, stronger effect = lower value 0.972 | S. cerevisiae deletion strains, locus YNL233W, strain BNI4, stronger effect = lower value 0.97 | S. cerevisiae deletion strains, locus YNL248C, strain rpa49, stronger effect = lower value 1.02 | S. cerevisiae deletion strains, locus YNL250W, strain rad50, stronger effect = lower value 1.01 | S. cerevisiae deletion strains, locus YNL271C, strain bni1, stronger effect = lower value 1 | S. cerevisiae deletion strains, locus YNL298W, strain CLA4, stronger effect = lower value 0.998 | S. cerevisiae deletion strains, locus YNL307C, strain MCK1, stronger effect = lower value 0.935 | S. cerevisiae deletion strains, locus YNL322C, strain KRE1 (second series), stronger effect = lower value 0.969 | S. cerevisiae deletion strains, locus YNL322C, strain KRE1, stronger effect = lower value 1 | S. cerevisiae deletion strains, locus YNR049C, strain mso1, stronger effect = lower value 0.987 | S. cerevisiae deletion strains, locus YNR052C, strain pop2, stronger effect = lower value 1.03 | S. cerevisiae deletion strains, locus YOL006C, strain TOP1, stronger effect = lower value 0.862 | S. cerevisiae deletion strains, locus YOL012C, strain htz1 1.04 | S. cerevisiae deletion strains, locus YOL147C, strain pex11, stronger effect = lower value 1 | S. cerevisiae deletion strains, locus YOR001W, strain rrp6, stronger effect = lower value 1 | S. cerevisiae deletion strains, locus YOR061W, strain CKA2, stronger effect = lower value 1 | S. cerevisiae deletion strains, locus YOR069W, strain VPS5, stronger effect = lower value 1 | S. cerevisiae deletion strains, locus YOR070C, strain gyp1, stronger effect = lower value 0.997 | S. cerevisiae deletion strains, locus YOR080W, strain dia2, stronger effect = lower value 1.01 | S. cerevisiae deletion strains, locus YOR083W, strain WHI5, stronger effect = lower value 0.927 | S. cerevisiae deletion strains, locus YOR106W, strain vam3, stronger effect = lower value 0.919 | S. cerevisiae deletion strains, locus YOR136W, strain idh2, stronger effect = lower value 0.997 | S. cerevisiae deletion strains, locus YOR144C, strain elg1, stronger effect = lower value 1.01 | S. cerevisiae deletion strains, locus YOR184W, strain ser1, stronger effect = lower value 0.929 | S. cerevisiae deletion strains, locus YOR231W, strain MKK1, stronger effect = lower value 0.991 | S. cerevisiae deletion strains, locus YOR265W, strain rbl2, stronger effect = lower value 0.992 | S. cerevisiae deletion strains, locus YOR270C, strain vph1, stronger effect = lower value 0.925 | S. cerevisiae deletion strains, locus YOR290C, strain snf2, stronger effect = lower value 0.926 | S. cerevisiae deletion strains, locus YOR316C, strain cot1, stronger effect = lower value 1 | S. cerevisiae deletion strains, locus YPL051W, strain arl3, stronger effect = lower value 0.956 | S. cerevisiae deletion strains, locus YPL055C, strain LGE1, stronger effect = lower value 0.95 | S. cerevisiae deletion strains, locus YPL078C, strain atp4, stronger effect = lower value 0.988 | S. cerevisiae deletion strains, locus YPL106C, strain sse1, stronger effect = lower value 0.981 | S. cerevisiae deletion strains, locus YPL240C, strain hsp82, stronger effect = lower value 0.982 | S. cerevisiae deletion strains, locus YPL241C, strain CIN2, stronger effect = lower value 1 | S. cerevisiae deletion strains, locus YPL256C, strain CLN2, stronger effect = lower value 0.975 | S. cerevisiae deletion strains, locus YPR119W, strain clb2, stronger effect = lower value 0.996 | S. cerevisiae deletion strains, locus YPR141C, strain kar3, stronger effect = lower value 1 | S. cerevisiae deletion strains, locus YPR163C, strain tif3, stronger effect = lower value 1 | S. cerevisiae deletion strains, locus YPR167C, strain met16, stronger effect = lower value 0.999 | S. cerevisiae deletion strains, strain wtn01, stronger effect = lower value 0.994 | S. cerevisiae strains, strain wild type, stronger effect = lower value 0.995
